These results are taken from PubChem BioAssay.

The nature of experiment [1]: compound effects on differentiated 3T3-L1 adipocyte viability – cell-based, 3T3-L1 adipocytes, calcein-AM fluorescence, 48 h, basal, profiling panel (AID 1163). The settings on record: 3T3-L1 adipocytes viability, higher = more signal.
A short description of experiment [2]: compound effects on hepatocellular carcinoma cell viability – HepG2, calcein-AM fluorescence, 48 h, basal, profiling panel (AID 1164). The following applies: higher = more signal.
The nature of experiment [3]: compound effects on multiple myeloma cell viability – MM1S, calcein-AM fluorescence, 48 h, basal, profiling panel (AID 1165).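 Note: viability of MM1S multiple myeloma cells under basal unstimulated conditions.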 The following applies: higher = more signal.
The nature of experiment [4]: calcein-AM signal in unstimulated myeloma cells – cell-based, calcein-AM fluorescence, 48 h, PK04 Diversity Set, profiling panel (AID 1166).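 Note: cells grown under basal conditions without added stimulus.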 The settings on record: RPMI8226 myeloma viability, higher = more signal.
Experiment [5] can be described thus: JC-1 mitochondrial signal, unstimulated HepG2 cells – cell-based, JC-1 fluorescence, 24 h, 100 nL compound, profiling panel (AID 1167). The following applies: HepG2 mitochondrial potential, higher = more signal.
The nature of experiment [6]: JC-1 mitochondrial signal, unstimulated adipocytes – cell-based, JC-1 fluorescence, 3T3-L1 adipocytes, 24 h, 100 nL compound, profiling panel (AID 1168). The settings on record: JC-1 mitochondrial fluorescence, higher = more signal, called active from +8 up or from −8 down.
Experiment [7] in a line: JC-1 mitochondrial signal, unstimulated myeloma cells – cell-based, JC-1 fluorescence, RPMI8226, 24 h, 100 nL compound, profiling panel (AID 1169). The following applies: JC-1 mitochondrial potential fluorescence, higher = more signal.
Experiment [8] in a line: JC-1 mitochondrial signal, unstimulated MM1S myeloma – cell-based, JC-1 fluorescence, 24 h, 100 nL compound, profiling panel (AID 1170). The following applies: MM1S mitochondrial potential, higher = more signal.
Experiment [9] in a line: resazurin metabolic signal in A549 cells – cell-based, resazurin fluorescence, 24 h, PK04 Diversity Set, profiling panel (AID 1171). The settings on record: A549 viability, higher = more signal, called active from +8 up or from −8 down.
The nature of experiment [10]: resazurin metabolic signal in HepG2 cells – cell-based, resazurin fluorescence, 24 h, PK04 Diversity Set, profiling panel (AID 1172). The settings on record: HepG2 viability, higher = more signal. Background: Alamar Blue is a resazurin reagent that responds to reducing activity.
Experiment [11] in a line: budding yeast growth changes without added modifier – OD600, strain BY4716, 24 h, basal condition, primary screen (AID 1173). The settings on record: S. cerevisiae BY4716 growth, OD600, 24 h; higher = more signal, called active from +8 up or from −8 down.
Experiment [12] in a line: viability profiling in MM1S myeloma cells – cell-based, resazurin fluorescence, basal, 24 h, PK04 Diversity Set, profiling panel (AID 1174). The following applies: higher = more signal, called active from +8 up or from −8 down.
The target in experiment [13] is Dihydroorotate dehydrogenase (quinone), mitochondrial (Plasmodium falciparum (isolate 3D7)) (UniProt Q08210). Nature of the experiment: inhibition of P. falciparum DHODH – biochemical, C-terminal His tag, absorbance 600 nm, primary screen (AID 1175).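 Note: recombinant parasite enzyme with a five histidine tag at its C terminus.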 The following applies: PfDHODH enzyme, DCIP absorbance 600 nm; higher = more signal, called active from +8 up or from −8 down.

The nature of experiment [14]: growth modulation of vineyard yeast isolate – strain RM11-1a, OD600, basal, 24 h, primary screen (AID 1177).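 Note: cultures grown under basal conditions with no added stressor.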 The settings on record: S. cerevisiae RM11-1a growth, OD600, 24 h; higher = more signal, called active from +8 up or from −8 down.
The nature of experiment [15]: growth of efflux-deficient E. coli DRC39 – strain DRC39, OD650, 24 h, E. coli filamentation inducers, primary screen (AID 1178).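 Note: growth measured as culture turbidity by optical density at 650 nm.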 The settings on record: E. coli DRC39 acrAB, higher = more signal, called active from +8 up or from −8 down.
Experiment [16] in a line: growth of efflux-deficient E. coli DRC39 – strain DRC39, OD650, 48 h, E. coli filamentation inducers, primary screen (AID 1179).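 Note: screen aims at cell division blockers that make cells filament.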 The settings on record: E. coli DRC39 delta-acrAB growth, higher = more signal, called active from +8 up or from −8 down.
Experiment [17] in a line: viability profiling in RPMI8226 myeloma cells – cell-based, resazurin fluorescence, basal, 24 h, PK04 Diversity Set, profiling panel (AID 1180).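 Note: RPMI8826 multiple myeloma cell line at 5000 cells per well.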 The following applies: higher = more signal.
Experiment [18] has as its target E3 ubiquitin-protein ligase XIAP (Homo sapiens) (UniProt P98170). Nature of the experiment: small molecules binding XIAP protein – biophysical, small-molecule microarray, fluorescence 635 nm, primary screen (AID 1181).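 Note: score merges 667 nm emission and signal to noise over triplicate slides.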 The settings on record: higher = more signal.
Experiment [19] relates to XIP peptide (Xip251-270) binding. Nature of the experiment: XIP fragment 251-270 binding compounds – biochemical, small-molecule microarray, fluorescence 635/667 nm, 0.1 µg/mL protein, primary screen (AID 1182). The settings on record: fluorescent protein binding, 635 nm, higher = more signal, called active from +8 up or from −8 down.
The next experiment concerns XIP peptide (Xip251-270). Nature of the experiment: compounds binding XIP fragment 251-270 – biochemical, small-molecule microarray, fluorescence 635/667 nm, 0.5 µg/mL protein, primary screen (AID 1183). The settings on record: fluorescence 635 nm, higher = more signal.

SMILES strings stand for the structures. The source made the active and inactive calls.

Sequence of E3 ubiquitin-protein ligase XIAP (Homo sapiens) (P98170 whole entry, looked up, the tested form may be a part): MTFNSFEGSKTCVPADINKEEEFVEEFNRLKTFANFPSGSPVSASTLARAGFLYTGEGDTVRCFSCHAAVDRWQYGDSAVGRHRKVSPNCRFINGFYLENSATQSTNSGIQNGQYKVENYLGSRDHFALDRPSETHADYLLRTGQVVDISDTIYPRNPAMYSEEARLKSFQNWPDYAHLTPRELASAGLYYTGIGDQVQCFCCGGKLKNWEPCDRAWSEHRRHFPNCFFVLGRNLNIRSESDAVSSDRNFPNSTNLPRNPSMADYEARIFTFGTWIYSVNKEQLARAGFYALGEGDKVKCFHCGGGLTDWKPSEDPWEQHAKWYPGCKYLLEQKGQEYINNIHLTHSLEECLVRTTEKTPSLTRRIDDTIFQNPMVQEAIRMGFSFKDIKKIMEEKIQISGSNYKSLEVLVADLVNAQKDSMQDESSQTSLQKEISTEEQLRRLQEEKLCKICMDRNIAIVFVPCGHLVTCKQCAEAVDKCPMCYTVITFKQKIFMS
Sequence of Dihydroorotate dehydrogenase (quinone), mitochondrial (Plasmodium falciparum (isolate 3D7)) (Q08210 whole entry, looked up): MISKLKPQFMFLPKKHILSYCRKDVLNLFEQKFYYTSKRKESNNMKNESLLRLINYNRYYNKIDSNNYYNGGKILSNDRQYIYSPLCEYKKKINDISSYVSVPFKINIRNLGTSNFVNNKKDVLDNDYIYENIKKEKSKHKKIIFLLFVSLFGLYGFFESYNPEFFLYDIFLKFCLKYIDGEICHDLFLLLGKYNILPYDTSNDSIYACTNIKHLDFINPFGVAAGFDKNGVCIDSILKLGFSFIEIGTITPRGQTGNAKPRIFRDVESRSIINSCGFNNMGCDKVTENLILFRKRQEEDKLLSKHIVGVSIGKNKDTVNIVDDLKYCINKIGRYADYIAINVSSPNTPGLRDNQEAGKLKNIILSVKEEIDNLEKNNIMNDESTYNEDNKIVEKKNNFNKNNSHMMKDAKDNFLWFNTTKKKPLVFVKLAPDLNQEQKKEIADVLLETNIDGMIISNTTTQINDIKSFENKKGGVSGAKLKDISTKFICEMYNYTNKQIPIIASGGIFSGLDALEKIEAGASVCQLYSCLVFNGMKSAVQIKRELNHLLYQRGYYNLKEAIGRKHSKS

On to `C[N+](C)(C)CCCCNC(=O)[C@@H]1C[C@@H]2C(=O)NCC(=O)N2[C@@H]1c1cccc(OCCO)c1`, for which the z-score in experiment [1] is -0.0369; in [2], 0.653; in experiment [3], 0.499; in [4], 0.089; in [5], 1.04; in [6] it was 0.294 (inactive). The z-score is -0.361 in experiment [7]; -0.552 in experiment [8]; -0.105 (inactive) in experiment [9]; 0.165 in experiment [10]; -0.0902 (inactive) in experiment [11]; 1.38 (inactive) in [12]. The z-score in experiment [14] is -1.21 (inactive); in [15] it was 1.87 (inactive); in experiment [16], 1.77 (inactive); in experiment [17], 0.356. Also, the composite z-score in experiment [13] was -27.8 (active); in experiment [18], 0.602; in [19], 0.71 (inactive); in the experiment with XIP peptide (Xip251-270), 0.865.

With `CCOC(=O)C[C@H]1[C@H](OC(=O)c2ccc(-c3ccccc3)cc2)[C@@H](NC(=O)c2ccccc2)c2cc(OCCCO)ccc2N1C(=O)c1ccccc1`, the z-score in experiment [1] was 1.54; in experiment [2], -0.159; in experiment [3] it was 1.11; in experiment [4] it was -0.132; in experiment [5], 3.28; in [6], 0.318 (inactive). Moreover, the z-score was 0.709 in [7]; 1.38 in experiment [8]; -0.325 (inactive) in experiment [9]; 0.643 in experiment [10]; -1.34 (inactive) in [11]; 1.83 (inactive) in [12]. For the same compound, the z-score in experiment [14] was -1.37 (inactive); in [15], 1.76 (inactive); in [16], 1 (inactive); in experiment [17] it was 0.815. For the same compound, the composite z-score was 0.594 (inactive) in experiment [13], -0.0351 in experiment [18], 0.358 (inactive) in [19] and -0.206 in the experiment with XIP peptide (Xip251-270).

Consider `CC(C)(C)OC(=O)CC[C@@]12N=C(c3ccc(OCCCO)cc3)O[C@@H]1c1ccccc1N(Cc1ccccc1)C2=O`, for which the z-score in experiment [1] is 1.87; in experiment [2], -0.186; in experiment [3], -1.9; in experiment [4] it was -3.34; in [5], 0.624; in experiment [6] it was 1.69 (inactive). Further, the z-score in experiment [7] is -0.778; in experiment [8] it was 1.44; in [9], 0.345 (inactive); in experiment [10] it was 0.375; in [11], -0.075 (inactive); in [12] it was -0.0313 (inactive). Moreover, the z-score was 1.17 (inactive) in experiment [14], 1.59 (inactive) in experiment [15], 0.358 (inactive) in experiment [16] and 0.574 in experiment [17]. Moreover, the composite z-score is 0.463 (inactive) in experiment [13], -0.635 in experiment [18], 1.63 (inactive) in experiment [19] and 0.693 in the experiment with XIP peptide (Xip251-270).

As to `COc1ccc([Si](C)(C)[C@H]2[C@H](CC(=O)N(CCO)Cc3ccccc3)O[C@@]3(C(=O)N(Cc4cccc(N5C(=O)COc6ccccc65)c4)c4ccccc43)[C@@H]2C)cc1`, the z-score in experiment [1] was 0.446; in experiment [2], -0.647; in experiment [3] it was -0.945; in [4], -2.66; in [5], 0.502; in experiment [6], 1.2 (inactive). Moreover, the z-score was -0.943 in experiment [7]; -0.397 in experiment [8]; -0.899 (inactive) in experiment [9]; 0.0785 in experiment [10]; 0.337 (inactive) in experiment [11]; -1.48 (inactive) in [12]. The z-score is 2.62 (inactive) in [14], 2.07 (inactive) in experiment [15], 2.13 (inactive) in experiment [16] and -2.97 in experiment [17]. Besides, the composite z-score in experiment [13] is -0.149 (inactive); in [18], 0.0727; in [19], 1.65 (inactive); in the experiment on XIP peptide (Xip251-270) it was 0.727.
